Source: PubChem BioAssay (EPA / NIEHS)
Several values for one entry are separate records, joined by “and”; a condition that tells them apart may be missing. Equal entries are not always repeated. Some structures have more than one record in an assay (separate samples or runs), and their calls can disagree. Activity calls are given as the source filed them. How the source made its calls: active means hit-call score of the fitted dose curve at least 0.9, where 1 is the maximum; inactive means score below 0.9.

Test: ATG_TCF_b_cat_CIS: Attagene CIS-FACTORIAL HepG2 Assay for human T-Cell-Factor with beta-catenin (TCF/b-cat) (AID 2282965)
Details: HepG2 TCF/beta-catenin cis-reporter transcription, actives raise or lower the signal
Protocol: ATG_CIS is a cell-based, multiplexed-readout assay that uses HepG2, a human liver cell line, with measurements taken at 24 hours after chemical dosing in a 24-well plate.ATG_TCF_b_cat_CIS is one of 52 assay component(s) measured or calculated from the ATG_CIS assay. It is designed to make measurements of mRNA induction, a form of inducible reporter, as detected with fluorescence intensity signals by Reverse transcription polymerase chain reaction (RT-PCR) and Capillary electrophoresis technology.Data from the assay component ATG_TCF_b_cat_CIS was analyzed into 1 assay endpoint. This assay endpoint, ATG_TCF_b_cat_CIS, was analyzed with bidirectional fitting relative to DMSO as the negative control and baseline of activity. Using a type of inducible reporter, measures of mRNA for gain or loss-of-signal activity can be used to understand the reporter gene at the transcription factor-level as they relate to the gene TCF7 and TCF7L2 and LEF1 and TCF7L1. Furthermore, this assay endpoint can be referred to as a primary readout, because this assay has produced multiple assay endpoints where this one serves a reporter gene function. To generalize the intended target to other relatable targets, this assay endpoint is annotated to the dna binding intended target family, where the subfamily is HMG box protein.
Human liver HepG2 cells are transiently transfected with multiple reporter transcription units (MRTUs) in 6-well plates using FuGene 6 reagent (Roche; 3 ml FuGene/1 mg DNA). The MRTU constructs are regulated by a cis-regulating element (promoter). […] A major difference between the CIS and TRANS system is that in CIS activities of endogenous TFs are measured, whereas the TRANS assay evaluates changes in activities of exogenous, chimeric NR-Gal4 proteins. […] At the end of 24 hour incubation, total RNA was isolated using TriZol reagent (Invitrogen). The isolated RNA is then reverse-transcribed using oligo(dT) primer and Mo-MLV reverse transcriptase (Invitrogen) with DNAse I (Ambion) treatment for 30 min. The one-tenth of the produced cDNA was amplified by PCR using Taq DNA polymerase (Invitrogen) and two reporter sequence-specific primers. The PCR products were fluorescently labeled by primer extension with 6-arboxyfluorescein (6-FAM) 5'-labeled reporter sequence-specific primer (2 min at 95 C, 20 s at 68 C and 10 min at 72 C) and these products were digested with 5U of HpaI (New England Biolabs) for 2h at 37 C. The fragments were purified using Qiaquick PCR columns (Qiagen), analyzed on an ABI 3130xL genetic analyzer (Applied Biosystems) with peak positions identified by using a set of X-rhodamine (ROX)-labeled MapMarker1000 molecular weight standards (BioVentures). The raw capillary electrophoresis data was processed using Attagraph software (Attagene).

SMILES | outcome | AC50
Nc1ccc(N=Nc2ccc(-c3ccc(N=Nc4c(S(=O)(=O)O)cc5cc(S(=O)(=O)O)c(N=Nc6ccccc6)c(O)c5c4N)cc3)cc2)c(N)c1 | inactive | 
Nc1cccc2ccccc12 | inactive | 
CC12CC1(C)C(=O)N(c1cc(Cl)cc(Cl)c1)C2=O (stereo not given) | inactive | 
CC(C)OC(=O)Nc1ccccc1 | inactive | 
Cl/C=C/Cl | inactive | 
ClCC(Cl)CCl | inactive | 
Fc1ccc(C2(Cn3cncn3)OC2c2ccccc2Cl)cc1 (stereo not given) | inactive | 
CC(C)(C)c1cc(O)ccc1O |  | 119 µM (active)
COc1cc(OC)nc(NC(=O)NS(=O)(=O)c2ncccc2C(=O)N(C)C)n1 | inactive | 
Cn1sc(Cl)cc1=O | inactive | 
CNC | inactive | 
Nc1cccc(Cl)c1 | inactive | 
CCCCOCCOC(C)=O | inactive | 
CC(C)c1ccc(CO)cc1 | inactive | 
O=C1C(Cl)=C(Cl)C(=O)c2ccccc21 | inactive | 
COP(=S)(OC)Oc1cc(Cl)c(Cl)cc1Cl | inactive | 
C=C(C)C#N | inactive | 
O=Cc1cccc(Oc2ccccc2)c1 | inactive | 
Oc1ccc(-c2ccccc2)cc1 | inactive | 

SMILES | outcome | AC50
Clc1nc(Cl)nc(Cl)n1 | inactive | 
COC(=O)Cc1ccccc1 | inactive | 
C[C@]12CCC(=O)C[C@@H]1CC[C@@H]1[C@@H]2CC[C@]2(C)[C@@H](O)CC[C@@H]12 | inactive | 24.6 µM (active) and 23.6 µM (active)
CCCCCCCCC(=O)NCc1ccc(O)c(OC)c1 | inactive | 
O=C(O)C(F)(F)C(F)(F)C(F)(F)C(F)(F)C(F)(F)C(F)(F)F | inactive | 
C=CC#N | inactive | 
CC1(C)CCC(Cc2ccc(Cl)cc2)C1(O)Cn1cncn1 (stereo not given) | inactive | 
CC(C)(C)CC(C)(C)c1ccc(O)cc1 | inactive | 18.2 µM (active)
CC(C)C1CCC(Cc2ccc(Cl)cc2)C1(O)Cn1cncn1 (stereo not given) | inactive | 
O=C(CCl)CCl |  | 23.4 µM (active)
CC(=[OH+])/C=C(/C)[O-].CC(=[OH+])/C=C(/C)[O-].CC(=[OH+])/C=C(/C)[O-].[Fe] | inactive | 
CC(=[OH+])/C=C(/C)[O-].CC(=[OH+])/C=C(/C)[O-].CC(=[OH+])/C=C(/C)[O-].[Al] | inactive | 
O=S(=O)(c1ccc(Cl)cc1)c1ccc(Cl)cc1 | inactive | 
O=C(O)Cc1ccccc1 | inactive | 
COP(=S)(OC)Oc1ccc(Sc2ccc(OP(=S)(OC)OC)cc2)cc1 | inactive | 
Cc1ccc2ccccc2c1C | inactive | 
ClC1=C(Cl)[C@]2(Cl)[C@@H]3[C@@H](Cl)[C@@H](Cl)C[C@@H]3[C@@]1(Cl)C2(Cl)Cl | inactive | 
COc1cc(-c2ccc(N)c(OC)c2)ccc1N | inactive | 
Clc1ccc(COC(Cn2ccnc2)c2ccc(Cl)cc2Cl)cc1 (stereo not given) | inactive | 
